# Compound activity deposited in PubChem BioAssay by The Scripps Research Institute Molecular Screening Center.
# This is a sample that favours compounds with a hit; in the whole collection about 2.8% have one here.
# proKLK7 act – proKLK7 zymogen activators, primary screen, biochemical, fluorescence intensity | Kallikrein-7 (Homo sapiens), P49862 | activation, % at 7 µM | purified proKLK7, EDANS-DABCYL substrate fluorescence; 100% is mature enzyme control, 0% vehicle | 0.9% of 370,000 active;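 active means activation above the mean of all tested compounds plus 3 SD, computed per campaign excluding outliers beyond control limits, cut at about 13% in these data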
# Target sequence (P49862 whole entry, looked up): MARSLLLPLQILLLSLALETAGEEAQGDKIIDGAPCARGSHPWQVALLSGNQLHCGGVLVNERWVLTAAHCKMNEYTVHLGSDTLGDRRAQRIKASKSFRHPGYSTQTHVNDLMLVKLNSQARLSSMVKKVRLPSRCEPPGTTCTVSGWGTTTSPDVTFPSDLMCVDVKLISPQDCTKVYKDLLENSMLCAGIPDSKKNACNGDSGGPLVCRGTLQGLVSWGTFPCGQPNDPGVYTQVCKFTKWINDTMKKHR
# MsrA act – bovine MsrA enzyme activators, primary screen, biochemical, absorbance, HTS | purified bovine MsrA, absorbance read-out | activation, % at 10.6 µM | 0.3% of 360,000 active; in the data active means activation above about 7.5%;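 further: 0% = vehicle and 100% = reference activator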
# SMARCA2 activ – SMARCA2 (BRM) function activators, primary screen, cell-based, luminescence, high throughput; MG213 cells, MMTV-luciferase reporter, dexamethasone, overnight; activation, % at 9.1 µM; 1% of 370,000 active; in the data active means activation above about 7.8%;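 further: 0% = vehicle wells and 100% = reference activator wells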
# MsrA inhibitor – bovine MsrA enzyme inhibitors, primary screen, biochemical, absorbance, HTS. Methionine sulfoxide reductase A (Bos taurus). purified bovine MsrA, absorbance read-out. inhibition, % at 15.5 µM. 0.75% of 360,000 active;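 further: 0% = vehicle wells with enzyme and 100% = reference inhibitor wells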
# MsrA activ conf – bovine MsrA activators, retest, confirmation, biochemical, absorbance, HTS; activation, % at 10.6 µM; shares compounds with MsrA act; AID 602270, 2012; 12% of 1,000 active; purified bovine MsrA, absorbance read-out; in the data active means activation above about 4%;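 further: enzyme coupled to thioredoxin and thioredoxin reductase with NADPH; 0% = vehicle wells and 100% = reference activator wells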
# MsrA inh confirm – bovine MsrA inhibitors, retest, confirmation, biochemical, absorbance, HTS | shares compounds with MsrA inhibitor | purified bovine MsrA, absorbance read-out | inhibition, % at 15.5 µM | 41% of 2,300 active | AID 651822, 2012;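 further: coupled to thioredoxin reductase with NADPH and selenocystamine and DMSO as substrate; 0% = vehicle only and 100% = full effect of reference inhibitor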
# SMARCA2 conf – SMARCA2 (BRM) function activators, confirmation, cell-based, luminescence, triplicate; 30% of 3,500 active; MG213 cells, MMTV-luciferase with dexamethasone, overnight; MG213 cells expressing E1A, Rb sequestered; DMSO wells 0%, reference activator 100%; shares compounds with SMARCA2 activ; activation, % at 9.1 µM;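 active means activation above its plate's cutoff, the mean activation of tested wells plus 3 SD, cut at about 7.9% in these data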
# VP16 Luc act – GAL4-VP16 luciferase reporter activation, counter-screen for SMARCA2 (BRM) activator project, cell-based, pG5luc, luminescence, high throughput. HEK293 GAL4-VP16 pG5luc reporter; scaled: DMSO wells 0%, SAHA wells 100%. 41% of 3,500 active. AID 686939, 2013. shares compounds with SMARCA2 activ. activation, % at 9.1 µM;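 active means activation above the solvent-only control well mean plus 3 SD, averaged across control plates, cut at about 5.2% in these data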
# KLK7 act conf – proKLK7 zymogen activators, confirmation, biochemical, fluorescence intensity, triplicate; shares compounds with proKLK7 act; purified proKLK7, EDANS-DABCYL substrate fluorescence; scaled: vehicle 0, mature enzyme 100; activation, % at 7 µM; 68% of 3,200 active; AID 686949, 2013;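 active means activation, as change over the incubation, above the mean of all tested compounds plus 3 SD, cut at about 13% in these data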
# EDANS interfere – EDANS-DABCYL substrate optical interference, artefact control for kallikrein-7 zymogen activator project, biochemical, fluorescence intensity, high throughput | no enzyme, 4 h; solvent 0%, active enzyme control 100% | 80% of 3,200 active | AID 686952, 2013 | shares compounds with proKLK7 act | activation, % at 7 µM;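 active means activation above the all-compound mean plus 3 SD, ignoring values outside control-based bounds, cut at about 4.8% in these data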;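 further: value is the 4 h activation minus the activation read at time zero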
# Active calls of the source: *; nt = no result shown. Unless noted, no stated cut-off is given here; in the data, active means inhibition above about 4.5%; inactive means the rest.
SMILES,proKLK7 act,MsrA act,SMARCA2 activ,MsrA inhibitor,MsrA activ conf,others
Cc1n[nH]c(=O)n(N=Cc2c[nH]c3ccccc23)c1=O,0,-2,-1,0,nt,
O=C1c2ccccc2C(=O)c2cc(S(=O)(=O)Nc3ccccc3)ccc21,0,10.0*,-4,29*,5.8*,MsrA inh confirm=31*
CCCCN1CCc2c(c3ccccc3n2Cc2ccccc2)C1,1,1,-1,2,nt,
COc1ccc(OC)c2nc3c(C(=O)NCCN(C)C)cccc3nc12,0,21*,21*,0,12*,SMARCA2 conf=52*;VP16 Luc act=2
CCN1CCN(c2ccc(S(=O)(=O)N3CCOCC3)cc2NC(=O)c2cccc([N+](=O)[O-])c2)CC1,1,-1,2,0,nt,
COc1cc(/C=N/NS(=O)(=O)c2ccc3ccccc3c2)ccc1OCc1ccc(C(=O)O)cc1,0,-2,1,2,nt,
CC(C)NC(=O)c1csc(COCCO)n1,0,-5,-3,0,nt,
COC(=O)[C@]12C[C@H](CC(=O)NCCCN3CCCC3=O)C(=O)N(Cc3cccc4ccccc34)C1=C[C@H](C(C)C)O[C@@H]2C1CC1,0,nt,-1,nt,nt,
O=C(C[n+]1cc(-c2ccccc2)n2c1CCC2)c1cccs1,0,8.9*,-7,2,0,
O=c1[nH]c(=S)[nH]cc1Oc1ccc(Cl)cc1,0,9.0*,-3,0,4.2*,
CCOc1ccc(-c2cccc(NC(=O)COc3ccccc3)c2)nn1,nt,8.8*,nt,nt,1,
O=C1CC(c2cccs2)Sc2nc3ccccc3n21 (configuration not stated),0,0,7,-1,nt,
O=C(CNc1ccc2ccccc2c1)N/N=C/c1ccc([N+](=O)[O-])o1,-1,8.3*,-1,2,-1,
CC(=O)NC1(c2ccc(F)cc2)CCN(C(=O)Nc2ccc(F)cc2F)CC1,0,8.6*,-2,-1,0,
CN(Cc1ccccc1)C(=O)c1cccc(NC(=O)C2CCCN(C(=O)OC(C)(C)C)C2)c1 (configuration not stated),0,7.7*,-1,-1,-2,
Cc1ccc(C2=CCN(C)C(=O)N2c2ccc([N+](=O)[O-])cc2)cc1,0,nt,-4,nt,nt,
O=C(NC1CCCCN(Cc2ccc(Cl)cc2)C1=O)c1cccc([N+](=O)[O-])c1 (configuration not stated),0,nt,-4,nt,nt,
O=C1C(Cl)=C(Nc2ccc3cn[nH]c3c2)C(=O)c2ccccc21,0,26*,-11,17*,15*,MsrA inh confirm=10*
COc1ccc(CC(=O)Nc2sc3c(c2C(N)=O)CCCC3)cc1,0,8.4*,-2,0,-2,
CC(=O)c1cc(-c2ccccc2)n(CC(=O)NCc2ccc(Cl)cc2)c1C,0,nt,-4,nt,nt,
CCOc1ccc(-n2c(SCc3cccc4ccccc34)nnc2-c2ccc(C)cc2)cc1,0,nt,-6,nt,nt,
O=C(CSc1ccc(Cl)cc1)NN=C1CCCCCC1,0,9.0*,-2,2,-2,
C/C=C/C=N\NC(=O)c1ccncc1,0,15*,8.2*,-1,1,SMARCA2 conf=3;VP16 Luc act=-1
COC1=CC(=O)c2nc(Cl)ccc2C1=O,92*,12*,-15,0,7.5*,KLK7 act conf=161*;EDANS interfere=161*
CSc1ccc(/C=C2\CCn3c2nc2cc(C(=O)O)ccc2c3=O)cc1,-3,10*,-1,5.0*,-6,MsrA inh confirm=4.8*
SMILES,proKLK7 act,MsrA act,SMARCA2 activ,MsrA inhibitor,MsrA activ conf,others
CNC(=S)Nc1sc2c(c1C(=O)OC)CCC2,0,8.4*,9.1*,2,2,SMARCA2 conf=0;VP16 Luc act=0
COc1ccc(CNC(=O)c2c(C)oc3c2C(=O)c2ccccc2C3=O)cc1,0,7.9*,-6,7.6*,8.0*,MsrA inh confirm=9.0*
O=C(COc1ccccc1)N/N=C/c1ccc([N+](=O)[O-])o1,0,-1,-3,4,nt,
O=c1c2ccccc2sn1-c1cccc(Cl)c1,0,12*,13*,1,5.8*,SMARCA2 conf=3;VP16 Luc act=1
CCN(CC)c1ccc(C=NNC(=O)Cc2cc(=O)[nH][nH]2)c(O)c1,-5,nt,-5,nt,nt,
CN1CCc2c(c3ccccc3n2Cc2ccccc2)C1,3,6,-2,-1,nt,SMARCA2 conf=-2;VP16 Luc act=2
COc1cc(/C=C(\C#N)C(=O)Nc2ccccc2F)ccc1OCCN1CCOCC1,1,-7,1,0,nt,
Cc1cccc(N2CCN(C3=NC(=O)C(=C4CCCCC4)S3)CC2)c1,0,8.0*,-4,1,0,
CCCC#Cc1ccc(CC[C@H]2O[C@H]3CC[C@@H](CO)O[C@H]3C[C@H]2NC(=O)CN2CCOCC2)cc1,1,nt,-1,nt,nt,
CN(C)c1ccc(/C=C(\C#N)C(=O)OCC(=O)N(C)C2CCS(=O)(=O)C2)cc1 (configuration not stated),1,1,-2,0,nt,
CC(C)(C)S(=O)N1Cc2cc(C(=O)N3CCc4ccccc4C3)nc(-c3cccc(-c4ccncc4)c3)c2[C@H]1CCO (some centres not stated),0,-5,-2,-2,nt,
COc1cc(C=c2c3ccccc3n3c2cc(-c2ccccc2)[n+]3C)cc(OC)c1OC,-1,18*,-7,12*,9.9*,MsrA inh confirm=2
Cc1no[n+]([O-])c1COc1cccc(/C=N/Nc2nncn2N)c1,-1,12*,-10,1,-3,
CC(=O)Nc1ccc2c(=O)n(-c3ccccc3)sc2c1,1,7.7*,9.8*,4,4,SMARCA2 conf=8;VP16 Luc act=2
CCCCn1nnnc1C1c2ccccc2OCC(=O)N1Cc1ccc2c(c1)OCO2 (configuration not stated),0,nt,-3,nt,nt,
O=C(c1ccccc1)c1coc2c1C(=O)c1ccccc1C2=O,-1,8.2*,4,19*,16*,MsrA inh confirm=26*
